Laboratory results: PMC10214531

Target: Guanine nucleotide-binding protein G(I)/G(S)/G(T) subunit beta-1 (UniProt P62873)
Experiment: cross-link between two proteins; cross-linking mass spectrometry

## Guanine nucleotide-binding protein G(I)/G(S)/G(O) subunit gamma-2, P59768
  listed as a hit: yes
